NLRP3 yeast inh – NALP3 inflammasome inhibitors in reconstituted yeast, primary screen, luminescence, uHTS. Yeast reconstituted NLRP3/ASC/caspase-1, beta-gal luminescence, 24 h. inhibition, % at 10 µM. 330,000 compounds, 0.39% hits. AID 2825, 2010;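 active means inhibition of 50% or more; inactive means inhibition below 50%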;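 further: plate controls were induced DMSO wells for no effect and uninduced yeast grown without galactose for full effect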
TIM10 inh – growth inhibitors of isogenic TIM10 control yeast, primary screen, counter-screen for tim10-1 yeast inhibitor project, luminescence, uHTS | AID 463195, 2010 | S. cerevisiae TIM10 strain growth, BacTiter-Glo luminescence, 24 h | inhibition, % at 10 µM | 330,000 compounds, 1.4% hits;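 active means inhibition of 40% or more at the single tested concentration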;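 further: wild-type TIM10 isogenic control strain grown at permissive 25 °C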
tim10-1 inh – growth inhibitors of tim10-1 mutant yeast, primary screen, luminescence, uHTS; 330,000 compounds, 2.2% hits; S. cerevisiae tim10-1 ts strain growth, BacTiter-Glo, 24 h; inhibition, % at 20 µM;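 active means inhibition of at least 40%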;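 further: mutant grown at 25 °C; 0% = DMSO wells with yeast and 100% = wells holding no yeast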
tim23-1 inh – growth inhibitors of tim23-1 mutant yeast, primary screen, luminescence, uHTS; 330,000 compounds, 1.3% hits; S. cerevisiae tim23-1 growth, BacTiter-Glo luminescence, 24 h; inhibition, % at 20 µM;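 active means growth inhibition of the mutant yeast at or above 50%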;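 further: temperature-sensitive mutant grown at 25 °C; plate controls were DMSO-treated mutant yeast for no effect and medium wells lacking yeast for full effect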
PfHsp90 yeast 2 – growth inhibition of PfHsp90-expressing yeast, primary screen, antimalarial PfHsp90 inhibitor project, S. cerevisiae, BacTiter-Glo luminescence, single point, set 2; BacTiter-Glo ATP, 48 h; yeast lacking PDR1 and PDR3 efflux regulators; inhibition, % at 9.4 µM; 310,000 compounds, 0.32% hits; AID 504621, 2011;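 active means every replicate shows inhibition above about 80%, whatever the replicate mean, limit read from the data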;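 further: 0% = DMSO neutral controls and 100% = 20 µM radicicol positive controls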
tim10-1 conf – growth inhibitors of tim10-1 mutant yeast, confirmation, single concentration, luminescence, S. cerevisiae; inhibition, % at 20 µM; 7,400 compounds, 56% hits; shares compounds with tim10-1 inh; S. cerevisiae tim10-1 ts strain growth, BacTiter-Glo, 24 h;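 active means inhibition of yeast growth at or above a set limit in either of two repeat tests at 20 µM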;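 further: tim10-1 mutant grown at permissive 25 °C to find synthetic lethal compounds; 0% = DMSO yeast wells and 100% = medium wells without yeast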
tim10 confirm – growth inhibitors of wild-type TIM10 yeast, confirmation, counter-screen for tim10-1 synthetic lethality project, single concentration, luminescence, S. cerevisiae | 4,600 compounds, 63% hits | inhibition, % at 10 µM | S. cerevisiae tim10 strain growth, BacTiter-Glo luminescence, 24 h | shares compounds with TIM10 inh;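 active means inhibition of yeast growth at or above a set limit in either of two replicates at 10 µM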;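 further: this counterscreen used the strain with wild-type TIM10; 0% = yeast with DMSO and 100% = medium wells lacking yeast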
tim23-1 confirm – tim23-1 mutant yeast growth inhibitors, confirmation, luminescence, single concentration. 4,400 compounds, 83% hits. inhibition, % at 20 µM. S. cerevisiae tim23-1 growth, BacTiter-Glo luminescence, 24 h. shares compounds with tim23-1 inh;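 active means inhibition above about 39% in either of two replicate wells at 20 µM, limit read from the data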;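 further: temperature-sensitive tim23-1 mutant grown at 25 °C; 0% = DMSO wells with yeast and 100% = medium wells without yeast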
* marks the source's active call; other numbers are inactive results; / = no result shown. Most compounds without a hit are left out; they make up all but 3.7% or so of the library.

SMILES	NLRP3 yeast inh	TIM10 inh	tim10-1 inh	tim23-1 inh	PfHsp90 yeast 2	tim10-1 conf	tim10 confirm	tim23-1 confirm
COC1=C(C)C(O)=C(C(=O)/C=C/c2ccccc2)C(=O)C1(C)C	13	18	44*	57*	20	21	/	48*
COc1ccc2c(c1)CC/C2=N\OC(=O)c1ccccc1OC	7	71*	53*	81*	22	38*	80*	79*
O=C(O)/C=C\C(=O)Nc1cccc(C(=O)Nc2cccc(O)c2)c1	-3	1	2	2	11	/	/	/
O=C(OCc1ccc(F)cc1)c1cc2ccccc2cc1O	-14	2	11	21	3	/	/	/
O=C(Cn1cc2c(n1)CCCC2)N1CCc2ccccc21	32	4	5	4	-7	/	/	/
COc1ccc2c(c1)C(=O)N1[C@H]3c4cc(C)ccc4OC[C@@H]3[C@H](c3ccccc3)[C@]1(C)C(=O)N2	0	-9	29	-10	-24	/	/	/
COc1ccc(C(=O)Nn2cnc3scc(-c4cccs4)c3c2=O)c(O)c1	13	35	32	30	/	/	/	/
Cn1nc(C(F)(F)F)c2cc(C(=O)Nc3ccc(F)cc3F)sc21	19	1	-6	-11	22	/	/	/
COc1ccccc1C(=O)Nc1cccc2cccnc12	31	35	48*	72*	-5	42*	/	72*
CCN1CCN(CC(=O)n2c3c(c4ccccc42)CC(C)CC3)CC1 (centres undefined)	7	-4	18	9	-20	/	/	/
O=C(COc1ccc(Br)cc1CO)Nc1ccc(S(=O)(=O)N2CCCCC2)cc1	1	39	40*	53*	-34	50*	/	61*
CCN1/C(=C/C=C/C=C/c2sc3ccccc3[n+]2CC)Sc2ccccc21	19	81*	80*	89*	/	79*	8	86*
COC(=O)c1cc(C)[nH]c2c(C)cc3nc4ccccc4c3c12	34	24	50*	59*	-8	42*	/	-17
CNC(C)C#Cc1ccc2c(=O)c3cc(C)c(C)cc3oc2c1 (centres undefined)	1	16	42*	51*	-12	38*	/	59*
Oc1ccc(Br)cc1C=Nc1ccc(Cl)cc1	11	18	17	48	-26	/	/	/
CC1CCC/C=C/C(=O)c2c(O)cc(O)cc2CC(=O)O1 (centres undefined)	25	40*	54*	53*	-22	49*	51*	54*
COc1ccccc1/C=C1\N=C(C(C)(C)C)OC1=O	11	47*	44*	51*	1	47*	34*	67*
COc1cc(CCC(=O)NC2(C)CCS(=O)(=O)C2)cc(OC)c1OC (centres undefined)	6	8	-3	-9	-16	/	/	/
O=C(Nc1ncc([N+](=O)[O-])s1)c1ccco1	32	46*	40*	53*	38	40*	23	48*
CCc1ccc2oc(-c3cc(N)ccc3Cl)nc2c1	8	50*	44*	56*	-19	27	23	47*
CC(C)(C)CC(C)(C)NC(=O)CSCC(=O)Nc1ccc2ccccc2c1	-11	35	64*	67*	12	35*	/	52*
O=C1CCCN1c1ccc(S(=O)(=O)NCc2ccc(F)cc2)cc1	13	10	2	-2	-18	/	/	/
CCCOc1ccc(C(=O)N/N=C/c2c[nH]c3ccc(Br)cc23)cc1	18	18	43*	55*	14	37*	/	54*

Source: PubChem BioAssay (several laboratories)
